Results published in article PMC8159961, “Exploring protein hotspots by optimized fragment pharmacophores” (Nature Communications, 2021).

Molecular target: 5-HT1A receptor (human, UniProt P08908)
Test: primary screen, binary call; higher = more effect of the substance
Design: hit call from the mean of at least two separate experiments
Settings: 10 µM; call rule not given here
Description: GPCR radioligand binding assays were performed in HEK293 cells with stable expression of human 5-HT1A, 5-HT6, and 5-HT7b receptors (prepared with the use of Lipofectamine 2000). Non-specific binding was defined with 10 µM of 5-HT in 5-HT1AR and 5-HT7R binding experiments, whereas 10 µM of mianserin was used in 5-HT6R assays, respectively. Each compound was tested at 10 µM concentration. Results were expressed as means of at least two separate experiments.

5-HT1A receptor, sequence (P08908 whole entry, looked up): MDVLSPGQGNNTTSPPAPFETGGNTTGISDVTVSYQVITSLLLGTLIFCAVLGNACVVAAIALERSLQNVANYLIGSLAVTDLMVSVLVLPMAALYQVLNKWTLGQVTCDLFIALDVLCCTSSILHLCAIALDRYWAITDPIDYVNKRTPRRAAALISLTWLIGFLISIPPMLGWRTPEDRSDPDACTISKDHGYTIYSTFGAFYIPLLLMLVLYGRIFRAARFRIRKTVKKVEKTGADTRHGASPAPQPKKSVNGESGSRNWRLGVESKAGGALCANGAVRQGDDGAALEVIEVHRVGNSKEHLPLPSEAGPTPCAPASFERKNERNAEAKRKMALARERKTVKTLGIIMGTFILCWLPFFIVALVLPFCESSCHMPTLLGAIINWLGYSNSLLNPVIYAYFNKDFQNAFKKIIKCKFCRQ

Structure (SMILES)	5-HT1
Cc1nc(-c2ccccc2)cs1	0 (inactive)
Oc1ccc(C2CCNCC2)cc1	0 (inactive)
COC(=O)c1c(C)nc(C2CC2)[nH]c1=O	0 (inactive)
Cc1cc(-c2ccccc2)n[nH]1	0 (inactive)
O=C1CCCc2occc21	0 (inactive)
Cn1nc(C(F)(F)F)cc1O	0 (inactive)
O=C(NC1CC1)c1ccccc1O	0 (inactive)
c1ccc2c(N3CCNCC3)ccnc2c1	1 (active)
O=c1ccc2c([nH]1)CCCC2	0 (inactive)
Oc1ccccc1N1CCCCC1	0 (inactive)
O=C(O)C1CCCN(C(=O)N2CCCC2)C1 (centres unmarked)	0 (inactive)
